Among all 2,300 compounds or so, about 330 (14%) showed activity.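 The calls were made as follows: active = median modified Z-score above 1.96; inactive = 1.96 or below.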 Not all results are given here.
test system: HepG2 Srxn1-GFP reporter cells (+30 nM CDDO-Me); test: Srxn1-GFP intensity median modified Z-score relative to plate median; higher = stronger NRF2 / oxidative stress reporter activation, active = hit call of the paper; details: 10 µM; exposure time: 24h
How it was run: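 HepG2 Srxn1-GFP BAC reporter cells were seeded at 20,000 per well in 96-well plates and co-exposed for 24 h to compound at 10 μM and an NRF2 activator at 30 nM, with DMSO at ≤0.1%, in three replicate plates. Cells were fixed with formaldehyde, stained with Hoechst and imaged by confocal microscopy, and cytoplasmic GFP was measured per cell, with images holding under 100 cells discarded. The reported value is the median over replicates of each plate's modified Z-score of GFP intensity. For this score, scaling used 1.4826 × median absolute deviation.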

Srxn1-GFP intensity median modified Z-score, active:
COc1cc([C@@H]2c3cc4c(cc3C(OC3O[C@@H]5COC(C)O[C@H]5[C@H](O)[C@H]3O)C3COC(=O)C32)OCO4)cc(OC)c1O (stereo partly drawn) [euspeclibcmpd356] 2.43
COc1cc(O)c(C(=O)C=Cc2ccc(OC)c(O)c2)c(OC)c1 [euspeclibcmpd1967] 23.8
Cc1ccc(NC(=O)c2ccc(CN3CCN(C)CC3)cc2)cc1N=c1nc(-c2cccnc2)cc[nH]1 [euspeclibcmpd1311] 4.53
Cc1csc(/C(C#N)=C\C=C\c2ccccc2[N+](=O)[O-])n1 35.4
Nc1ccc2cc3ccc(N)cc3nc2c1 [euspeclibcmpd1172] 35.6
C=C1CC[C@H](O)C/C1=C/C=C1\CCC[C@]2(C)C([C@H](C)/C=C/[C@H](C)C(C)C)CC[C@@H]12 (stereo partly drawn) [euspeclibcmpd112] 2.55
O=C(C=Cc1ccc(O)cc1)c1ccc(O)cc1O [euspeclibcmpd1984] 13.1
CN(C/C=C/C#CC(C)(C)C)Cc1cccc2ccccc12 [euspeclibcmpd767] 3.24
CC=C(C(=CC)c1ccc(O)cc1)c1ccc(O)cc1 [euspeclibcmpd91] 13.6
CC1(C)C(=O)C=C[C@@]2(C)C1CC(=O)[C@]1(C)C2CC[C@@]2(C)[C@H](c3ccoc3)OC(=O)C3O[C@]321 (stereo partly drawn) [euspeclibcmpd1588] 13
CCN(CC)CCOC(=O)C(Cc1cccc2ccccc12)CC1CCCO1 (stereo not drawn) [euspeclibcmpd577] 3.61

Srxn1-GFP intensity median modified Z-score, inactive:
CCCCC1=NC2(CCCC2)C(=O)N1Cc1ccc(-c2ccccc2-c2nn[nH]n2)cc1 [euspeclibcmpd676] -0.243
Oc1cn2c(n1)Nc1ccc(Cl)c(Cl)c1C2 [euspeclibcmpd824] -0.784
CCOC(=O)OC(C)OC1=C(C(=O)N=c2cccc[nH]2)N(C)S(=O)(=O)c2ccccc21 (stereo not drawn) [euspeclibcmpd1195] 0.103
CCCCCCCCCCOc1cc2c(=O)c(C(=O)OCC)c[nH]c2cc1OCC [euspeclibcmpd775] 0
CC(=O)OC=C1CSC2C(NC(=O)Cc3cccs3)C(=O)N2C1C(=O)O (stereo not drawn) [euspeclibcmpd2267] 0.967
CC(=O)Oc1cccc(O)c1 [euspeclibcmpd584] 0.144
COc1ccc(O)c(C(=O)/C=C/c2ccc(F)cc2)c1 1.36
COc1cc(OC)c2c(=O)cc(-c3ccccc3)oc2c1 [euspeclibcmpd1677] 0.503
CC(=O)OCC(COC(C)=O)OC(C)=O [euspeclibcmpd301] 0.397
CC(=O)OC1=C2C(C)C(O)CC(O)(C(OC(=O)c3ccccc3)C3C4(OC(C)=O)COC4CC(O)C3(C)C1=O)C2(C)C (stereo not drawn) [euspeclibcmpd1937] 0.285
CC(C)C(=O)C1C(=O)O[C@@H](c2ccoc2)[C@]2(C)C(O)[C@@H](O)[C@@]34OC5(C)OC67CC(C)(C(O)[C@]6(O)[C@@H](O)[C@]3(O5)C12)[C@H](CC(=O)O)[C@]74C (stereo partly drawn) [euspeclibcmpd1385] -0.12
O=C(COC(=O)C12CC3CC(C1)CC(c1ccccc1)(C3)C2)Nc1ncc(C(F)(F)F)cc1Cl 1.42
CON=C(C(=O)N[C@@H]1C(=O)N2C(C(=O)O)=C(COC(C)=O)CS[C@H]12)c1csc(=N)[nH]1 [euspeclibcmpd2262] -0.173
CC(C)=CCc1c(O)cc2oc(C)cc(=O)c2c1O [euspeclibcmpd1412] 1.94
N=c1[nH]c(=O)[nH]cc1F [euspeclibcmpd698] 1.2
N=c1[nH]c(=N)c2nc(-c3ccccc3)c(=N)[nH]c2[nH]1 [euspeclibcmpd304] -0.346
Cc1ccc(C(=O)Oc2cccc3cccnc23)cc1 0.989
NC(C=O)C(O)NNCc1ccc(O)c(O)c1O (stereo not drawn) [euspeclibcmpd32] -0.0581
N#CCOC(=O)c1cc(-c2ccccc2)nc2ccccc12 1.25
O=C(c1ccccc1Nc1cccc(C(F)(F)F)c1)N1CCC1 1.38
COc1ccc(-c2cc(=O)c3c(OC)c(OC)c(OC)c(OC)c3o2)cc1OC [euspeclibcmpd1435] 1.9
CCC(C)C(=O)O[C@H]1C[C@H](O)C=C2C=C[C@H](C)[C@H](CC[C@@H](O)C[C@@H](O)CC(=O)O)C21 (stereo partly drawn) [euspeclibcmpd2392] -0.0232
CN(N=O)C(=O)N[C@@H]1[C@@H](O)[C@H](O)[C@@H](CO)O[C@@H]1O [euspeclibcmpd271] 0.0066
O=c1cc(-c2ccccc2O)oc2cc(O)ccc12 [euspeclibcmpd1982] -0.161
CCC(C)(C)c1ccc(CC(C)CN2C[C@@H](C)O[C@@H](C)C2)cc1 (stereo partly drawn) [euspeclibcmpd489] 1.75
O=C(CCCl)NCCc1ccccc1 [euspeclibcmpd2364] 0.0303
N=c1[nH]cnc2c1ncn2[C@@H]1O[C@H](CO)[C@@H](O)[C@H]1O [euspeclibcmpd2100] -0.0799
O=C(O)c1ccc[nH]c1=Nc1cccc(C(F)(F)F)c1 [euspeclibcmpd1074] -0.299
C[C@@H]1CC[C@@]2(OC1)O[C@H]1CC3C4CC[C@H]5C[C@@H](O)CC[C@]5(C)C4CC[C@]3(C)[C@H]1[C@@H]2C (stereo partly drawn) [euspeclibcmpd2432] -0.319
O=C1C=Cc2c(c(O)c3ccccc3c2O)C1=O [euspeclibcmpd1683] 0.752
Oc1cc2cc(CCN3CCN(c4nsc5ccccc45)CC3)c(Cl)cc2[nH]1 [euspeclibcmpd1992] -0.197
O=C(O)CCCN1C(=O)c2cccc3cccc(c23)C1=O [euspeclibcmpd1803] -0.0255
CCCCNC(=O)c1ccc(NC(C)=O)cc1 0.99
COC(=O)N=c1[nH]c2ccc([S+]([O-])c3ccccc3)cc2[nH]1 (stereo not drawn) [euspeclibcmpd738] -0.824
CC1CN(c2c(F)c(N)c3c(=O)c(C(=O)O)cn(C4CC4)c3c2F)C[C@H](C)N1 (stereo partly drawn) [euspeclibcmpd471] -0.142
Oc1c(I)cc(I)c2cccnc12 [euspeclibcmpd2015] 1.62
CC(C)=c1nc(N(C)S(C)(=O)=O)nc(-c2ccc(F)cc2)c1=CC[C@@H](O)C[C@@H](O)CC(=O)O [euspeclibcmpd2132] 0.158

— the supplement of paper PMC10498489
